CYP2C9 activ: activators of human CYP2C9; recombinant CYP2C9, luciferin-H conversion, luminescence; stronger effect = higher value; factor 1 = untreated enzyme, 0 = blocked; 96,000 compounds, 1.4% hits; activation factor at 5 µM; AID 1024; P11712;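 active means activation factor of 2 or more for CYP2C9 at a 5 µM dose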
CYP2C9 inh: blocks human cytochrome P450 2C9 | P11712 | CYP2C9 Supersomes, luciferin-H conversion, luminescence | 96,000 compounds, 20% hits | inhibition, % at 5 µM;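 active means blocking of liver enzyme CYP2C9 beyond about 50% at 5 µM, limit read from the data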
EphB4 antag: EphB4-ephrin-B2 interaction antagonism; P54760; EphB4 LBD / TNYL-RAW-Alexa532 peptide, fluorescence polarization; inhibition, % at 7 µM; 97,000 compounds, 0.15% hits; AID 720;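 active means inhibition above the screen-wide mean inhibition plus 3 SD, cut at about 15% in these data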
CYP2C19 inhib: inhibitors of human CYP2C19. P33261. CYP2C19 Supersomes, luciferin-H EGE luminescence, 30 min. inhibition, % at 5 µM. 96,000 compounds, 21% hits;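 active means CYP2C19 inhibition above a set limit at 5 µM in the primary screen, cut at about 50% in these data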
Target sequence (P33261 whole entry, looked up): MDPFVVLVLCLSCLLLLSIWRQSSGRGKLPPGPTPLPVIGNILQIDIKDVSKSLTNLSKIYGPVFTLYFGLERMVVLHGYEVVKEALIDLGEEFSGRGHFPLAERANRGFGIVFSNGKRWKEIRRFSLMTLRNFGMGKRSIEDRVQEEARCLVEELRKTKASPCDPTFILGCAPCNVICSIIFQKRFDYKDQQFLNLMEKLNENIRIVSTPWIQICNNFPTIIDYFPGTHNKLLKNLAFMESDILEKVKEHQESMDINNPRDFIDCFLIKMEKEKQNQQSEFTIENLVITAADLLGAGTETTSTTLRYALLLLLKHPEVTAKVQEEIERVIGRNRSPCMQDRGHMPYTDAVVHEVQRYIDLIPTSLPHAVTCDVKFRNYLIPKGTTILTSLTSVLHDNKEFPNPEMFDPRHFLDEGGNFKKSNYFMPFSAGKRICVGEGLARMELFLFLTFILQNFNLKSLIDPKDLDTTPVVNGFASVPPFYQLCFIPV
CYP2C19 activ: increases human CYP2C19 enzyme activity | activation factor at 5 µM | P33261 | recombinant CYP2C19, luciferin-H EGE luminescence; stronger effect = higher value; 0 = fully inhibited enzyme, 1 = untreated enzyme | 96,000 tested, under 10 active;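 active means activation factor of at least 2 at 5 µM in the primary screen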
A number is an active result; 0 = inactive; - = not tested or not shown. Compounds with a hit are over-represented: about 27% of the library has one in this group of screens.

SMILES	CYP2C9 activ	CYP2C9 inh	EphB4 antag	CYP2C19 inhib	CYP2C19 activ
COc1ccc(-n2cnc3cc(NCc4cccs4)ccc32)cc1	0	0	0	0	0
O=C(CSc1nnc(CNc2ccc(Cl)cc2)n1Cc1ccccc1)NCc1ccco1	0	0	-	0	0
Cc1cc(C)nc(-n2nc(C)c3c(C(F)F)cc(C)nc32)n1	0	0	-	0	0
CCOc1ccccc1NC(=O)CSc1nccn1-c1ccccc1	2.4	0	-	67.1	0
COC(=O)c1cc2occc2n1CC(=O)Nc1ccc(OC)c(OC)c1OC	0	0	0	0	0
COc1ccc(-c2noc(CCC(=O)Nc3ccc(C)c(C)c3)n2)cc1	0	57.7	0	0	0
O=C1/C(=C\c2ccc3ccccc3c2)CCCc2ccccc21	-	-	0	-	-
CN(C)S(=O)(=O)c1cccc(C(=O)N(Cc2ccc(F)cc2)Cc2ccco2)c1	0	50.8	0	0	0
COc1cccc(-c2nc(CS(=O)(=O)CC(=O)NCCC(C)C)c(C)o2)c1	-	-	0	-	-
CN(Cc1ccccc1)S(=O)(=O)c1cccs1	0	0	0	97.9	0
COc1ccc2[nH]c(=O)c(CN(Cc3ccco3)C(=O)c3ccccc3)cc2c1	0	0	0	0	0
COc1ccc(Cl)cc1NC(=O)CN(C)C(C)C(=O)NCC1CCCCC1 (stereo not given)	2.6	0	0	99	0
CCn1c(COc2ccccc2C)nnc1SCC(=O)OC	0	0	-	0	0
CCN(CC(=O)NCc1cccs1)S(=O)(=O)c1cccc(C(C)=O)c1	0	0	0	0	0
CCOC(=O)c1[nH]c2cc3c(cc2c1NC(=O)CN1CCc2ccccc2C1)OCO3	0	55	0	68	0
Cc1ccc(SCCCn2cncn2)cc1	0	0	0	84	0
Nc1cc(N)nc(SCc2cc(=O)oc3cc4c(cc23)CCC4)n1	0	0	0	50.3	0
CC1(C)Cc2nc3sc4c(=O)n(CC(=O)NCc5ccccc5)cnc4c3cc2CO1	0	0	0	0	0
C/C(N)=C(/C#N)C(=O)CSc1nnnn1-c1ccccc1	0	0	0	63.9	0
Cc1ccccc1/C=C1\CCCc2ccccc2C1=O	-	-	0	-	-
O=S(=O)(Cc1ccccc1)N1CCN(Cc2ccccc2)CC1	0	0	0	53	0
CC(C)Cc1cc(C(=O)Nc2ccc3c(c2)OCO3)no1	0	0	-	0	0
CCOC(=O)CSc1nnc([C@@H](NC(=O)OC(C)(C)C)C(C)C)o1	0	0	0	0	0
c1ccc(Cn2c(NCc3ccco3)nc3ccccc32)cc1	0	81.3	0	82.8	0
COc1ccc(-c2noc(CCC(=O)NCCN(C)Cc3ccccc3)n2)cc1	0	0	0	0	0
SMILES	CYP2C9 activ	CYP2C9 inh	EphB4 antag	CYP2C19 inhib	CYP2C19 activ
CS(=O)(=O)N(CC(=O)N1CCCCCC1)c1cccc(Br)c1	0	0	0	77	0
CCN(CC)c1ccc(NC(=O)/C=C/c2cc(Br)ccc2OC)cc1	2.2	0	0	0	0
CCOC(=O)C1CCN(Cc2ccccc2C)CC1	0	0	0	77	0
Cc1ccc(C(=O)CCCn2nnc(-c3cccnc3)n2)cc1C	0	55.1	0	80.0	0
O=C(Cc1cccs1)N1CCN(c2ccc(F)cc2)CC1	-	-	0	-	-
CCN(CC)C(=O)N1c2ccccc2C=Cc2ccccc21	0	0	0	62.7	0
COc1cccc(N2CCN(Cc3nc4ccccc4c(=O)[nH]3)CC2)c1	0	0	0	0	0
CCOC(=O)N1CCC(NC(=O)c2cc3c(-c4ccc(OC)c(OC)c4)nn(C)c3s2)CC1	0	0	-	0	0
COc1ccc2c(c1)C(=O)N(c1ccccc1)C(=O)C2	0	0	0	0	0
CO/N=C/c1ccc(Sc2ccccc2N)c([N+](=O)[O-])c1	0	69	0	74	0
CCn1c(CNc2cccc(Cl)c2)nnc1SCC(=O)OC1CCCCC1	0	74.1	0	73.5	0
O=[N+]([O-])c1cc(S(=O)(=O)C(F)(F)F)ccc1Sc1nc2ccccc2[nH]1	0	76	0	90	0
COC(=O)COc1cccc(-n2cnnn2)c1	0	0	0	0	0
COc1ccc(O)c(C(=O)c2cnc3onc(C)c3c2)c1	0	0	0	83	0
Cc1cccc(S(=O)(=O)Nc2ccc(C)c3c2OC(C)(C)C3)c1	2.1	0	0	97	0
Cc1ccc(Oc2nc(-c3ccccc3)ncc2S(=O)(=O)c2ccc(C)cc2)cc1	0	0	0	0	0
C/C(=C\c1ccco1)C1C(C#N)=C(N)Oc2n[nH]c(-c3ccccc3)c21 (stereo not given)	0	0	0	0	0
CC12CCC(C(=O)N3CCN(c4ccccc4)CC3)(CC1=O)C2(C)C (stereo not given)	0	0	0	54	0
COc1ccc(S(=O)(=O)N(CCCN2CCOCC2)Cc2cccc3ccccc23)cc1	0	0	0	78	0
Cc1cc(Nc2ccc(C(C)C)cc2)n2ncnc2n1	0	0	-	0	0
CC1CCCC(C(=O)O)N1C(=O)CCSSCCC(=O)N1C(C)CCCC1C(=O)O (stereo not given)	0	0	0	0	0
CCCCOC(=O)C(C)Nc1n[nH]c(=O)[nH]c1=O (stereo not given)	0	0	0	0	0
CC(=O)Nc1ccc(N2C(C(C)=O)=NN(c3ccccc3)C2c2cccs2)cc1 (stereo not given)	0	0	0	0	0
CN(C)C(=O)N1CCCC(C(=O)NCc2cccs2)C1 (stereo not given)	0	0	-	0	0
CCOC(=O)c1[nH]c(C(=O)O)c(CCC(=O)OC)c1C	0	0	0	0	0
SMILES	CYP2C9 activ	CYP2C9 inh	EphB4 antag	CYP2C19 inhib	CYP2C19 activ
Cc1ccccc1Nc1nc(N)nc(CSc2nnc3sc4ccccc4n23)n1	2.4	0	0	0	0
COc1cccc(Cn2c(NCC(C)C)nc3c2c(=O)n(C)c(=O)n3C)c1	-	-	0	-	-
CCOc1nc(SCCOc2ccccc2)nc(N(C)C)n1	0	0	-	0	0
Cc1cc(-c2nc3cccnc3s2)ccc1NS(=O)(=O)c1ccc2c(c1)OCCO2	0	96.2	0	0	0
O=C1C=C(NCCN2CCOCC2)CC(c2ccccc2)C1 (stereo not given)	0	0	0	0	0
CCOC(=O)C1CCN(Cc2ccc(OC)cc2OC)CC1	0	0	-	0	0
O=C(O)C1CCCCC1C(=O)NCc1ccc(F)cc1 (stereo not given)	0	0	0	0	0
COc1cccc(OCc2nnc(SCC(=O)NCc3ccco3)n2C)c1	0	0	0	0	0
CCOC(=O)C1=C(C)N2C(=C(C#N)[C@@H]1c1ccc(C(=O)OC)cc1)SC[C@@]2(O)C(C)(C)C	0	98.3	0	97.3	0
Cc1nc(NC(C)C)c2cnn(CCc3ccccc3)c2n1	0	0	0	77.0	0
O=C(CSc1nc2ccccc2s1)NNC(=S)Nc1ccc(Br)cc1	0	0	0	0	0

Assay outcomes as filed in PubChem BioAssay.
